Results on 40 molecules are retold here after PubChem BioAssay (Tox21).

Inconclusive results are not listed. Where a call stands in place of a potency, no number is given. Active and inactive are the calls of the source. The call rests on the fitted dose curve; in most records, active means well fitted activation curve with a large enough effect in the signal ratio in the repeat runs (not every such curve was filed as active); inconclusive means weak or mixed curves; inactive means flat fitted curve, though single readings scatter; the % refers to the signal ratio.
Potency means the concentration at half of the fitted maximal effect.

The assay in a line: p53 small molecule agonists, cell-based qHTS assay (AID 1963582). The note with it: HCT-116 p53RE-bla reporter, beta-lactamase FRET ratio, 16 h; series mostly up to 66 µM. The text has this:
National Center for Advancing Translational Sciences [NCATS]
Division of Preclinical Innovation [DPI]
U.S. Environmental Protection Agency [EPA]
National Institutes of Environmental Health Sciences [NIEHS]
National Toxicology Program [NTP]
U.S. Food and Drug Administration [FDA]
p53, a tumor suppressor protein, is activated following cellular insult, including DNA damage and other cellular stresses. The activation of p53 regulates cell fate by inducing DNA repair, cell cycle arrest, apoptosis, or cellular senescence. The activation of p53, therefore, is a good indicator of DNA damage and other cellular stresses. […] The activation of the reporter gene under culture conditions can be detected by fluorescence intensity. This cell line was used to screen the Tox21 10K compound library in a 1536-well plate format and to identify agonists that activate the p53 signaling pathway.
Tox21 Assay Protocol Summary:
The p53RE-bla cells were dispensed at 4,000 cells/5 ul/well in 1536-well black wall/clear bottom plates using a Multidrop dispenser. After the assay plates were incubated at a 37 C/5% CO2 incubator for 5 hours, 23 nL of compounds dissolved in DMSO, positive controls or DMSO only was transferred to the assay plate by a pin tool. The plates were incubated at 37 C for 16 hours. After 1 uL of LiveBLAzerTM B/G FRET substrate was added using a Flying Reagent Dispenser, the plates were incubated at room temperature for 2 hours, and fluorescence intensity was measured by an Envision plate reader.
`O=S(=O)(O)c1cc(O)c(O)c(S(=O)(=O)O)c1`: the Potency result is “inactive”.
Still for that read-out and setting: next, `N=C(N=C(N)N)N1CCOCC1`: “inactive”; `CC[C@H](c1ccc(O)cc1)[C@@H](CC)c1ccc(O)cc1`: “inactive”.
Same read-out and setting: the value for `CC12CCC(C(=O)C1=O)C2(C)C` (stereo not given) was “inactive”.
On to `OCCOc1ccc(OCCO)cc1`, for which the Potency result was “inactive”.
Still for that read-out and setting: next, `CC(C)OCCO`: “inactive”.
Regarding `C=CCS(=O)(=O)O`, the Potency entry is “inactive”.
The same measure, in the same setting: next, `CCCCSCCCC`: “inactive”.
Same read-out and setting: next, `CC(=O)NCCO`: “inactive”; `O=c1[nH]c(=O)c2ccccc2o1`: “inactive”; `CC(C)(C)OC(=O)c1cccc(N)c1`: “inactive”.
For `CC(COCCO)OCCO` (stereo not given), the Potency result was “inactive”.
Same read-out and setting: the value for `CC(C)(C)C(=O)OCOP(=O)(COCCn1cnc2c(N)ncnc21)OCOC(=O)C(C)(C)C` was 7.93 µM (active); that for `Cc1ccccc1C(=O)N1CC/C(=N\OS(=O)(=O)O)c2ccc(Cl)cc21` was “inactive”; that for `CC1C(C)(C)C2=C(C(=O)CCC2)C1(C)C` (stereo not given) was “inactive”.
Regarding `NNc1nncc2ccccc12`, the Potency entry was “inactive”.
On the same count and under the same terms, the value for `Nc1cccc2c1CN(C1CCC(=O)NC1=O)C2=O` (stereo not given) was “inactive”.
On the same count and under the same terms, next, `Nc1cc(-c2ccncc2)c[nH]c1=O`: “inactive”.
Same read-out and setting: the value for `Cc1[nH]cnc1-c1ccc(Cl)cc1` was “inactive”.
Regarding `O=C1CC(c2ccc(Cl)cc2)CC(=O)N1`, the Potency entry is “inactive”.
For the molecule `Cc1cc(C)cc(OCC2CNC(=O)O2)c1` (stereo not given), the Potency result was “inactive”.
The same measure, in the same setting: the value for `CC(=O)CC(C)=O` was “inactive”.
The same measure, in the same setting: the value for `CCOC(=O)n1ccn(C)c1=S` was “inactive”; that for `COc1cc2c(Nc3ccc(Br)cc3F)ncnc2cc1OCC1CCN(C)CC1` was “inactive”; that for `Cc1ccc(N)cc1[N+](=O)[O-]` was “inactive”.
Still for that read-out and setting: the value for `Oc1c(Cl)ccc(Cl)c1Cl` was “inactive”; that for `Cc1ccc(C)cc1` was “inactive”; that for `COc1ccc(NC(C)=O)cc1` was “inactive”.
Take `Cc1occc1SSc1ccoc1C`: the Potency entry was “inactive”.
Take `Cc1cc(N)no1`: the Potency result is “inactive”.
Take `O=C(O)CN(CCCN(CC(=O)O)CC(=O)O)CC(=O)O`: the activation was 5.83% [at 13.5 µM] (inactive).
Turning to `CCO[Si](CCCN=C=O)(OCC)OCC`, the Potency result was “inactive”.
Regarding `CCCCCCCCS`, the Potency entry is “inactive”.
Same read-out and setting: next, `FC(F)(F)c1ccccc1Cl`: “inactive”; `CN(C)CCOC(c1ccc(Cl)cc1)c1ccccn1` (stereo not given): “inactive”; `CC1(C)[C@@H]2CC[C@@]1(C)[C@H](O)C2`: “inactive”.
Same read-out and setting: the value for `CCCC=O` was “inactive”.
`CCC(=O)OCc1ccccc1`: the Potency entry was “inactive”.
Still for that read-out and setting: next, `C/C=C/C(=O)CCCC`: “inactive”.
As for `CNCCS(=O)(=O)O`, the Potency entry is “inactive”.
